Data taken from PubChem BioAssay (NCATS).
Inconclusive results are not listed. Values without a mark were called inactive. Calls of active or inactive are those of the source. Calls come from the whole dose curve; as a rule, active = well fitted curve in either direction with a large enough effect (not every such curve was filed as active); inconclusive = small, poorly fitted or top-dose-only effect, or another doubt; inactive = flat fitted curve, though single readings scatter. Starred links: 1 amine or outer side, 2 acyl side, 3 side chain; linkers in the order of their positions; H or OH if unused. Positions of bridges follow the written chain, without caps; N, C: chain ends. Bridge positions count the residues as written; N and C are the ends. Non-standard residues stand in square brackets, D forms with d. Square brackets hold non-standard residues; d marks the D form. Residues, ends and D or L forms follow the SMILES beside them. Peptide text beside a SMILES is read from it. * marks the point of attachment. *: point of attachment. Ileψ(thiazoline)Cys = CC[C@H](C)[C@H](N)C1=N[C@H](C(=O)*)CS1; X1 = NC1=N[C@@H](O)C[C@@H]([C@@H](N[*:1])C(=O)[*:2])N1; ΔAla(Z-3-ureido) = NC(=O)N/C=C(\N)C(=O)O; d(aIle) = CC[C@H](C)[C@@H](N)C(=O)O; β3hOrn = NCCC[C@H](N)CC(=O)*; dOrn = NCCC[C@@H](N)C(=O)O; Dap = NC[C@H](N)C(=O)O

Assay: AP1 Signaling Pathway (AID 357);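 note: ME-180 reporter cells stimulated with EGF at its EC50 level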
Details: ME-180 (cervical carcinoma) AP-1-bla reporter, EGF-induced, beta-lactamase ratio, 5 h; series mostly up to 17.2 µM; activity change, negative = inhibition: at the top concentration
Summary of the method: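 Cells are seeded overnight, exposed to compound titrations and an EC50 level of EGF for 5 hours at 37 °C, then loaded with CCF4 dye for 2.5 hours. Beta-lactamase activity under the AP-1 element is read as a blue/green ratio.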
% is set by controls: 0 for no effect and ±100 for the full control effect.

Structure (SMILES) | activity change, negative = inhibition [%]
NCCC[C@H](N)CC(=O)N[C@H]1CNC(=O)[C@@H]([C@@H]2C[C@H](O)N=C(N)N2)NC(=O)/C(=C/NC(N)=O)NC(=O)[C@@H](CO)NC(=O)[C@@H](CO)NC1=O (β3hOrn-[Dap][dS][dS][ΔAla(Z-3-ureido)][X1]; lactam 1-C) | 0.537
C=CCO[C@@H](Cn1ccnc1)c1ccc(Cl)cc1Cl | 10.4
C#C[C@]1(O)CC[C@@H]2[C@H]3CCC4=CCCC[C@@H]4[C@@H]3CC[C@@]21C | 24.3
CC1(C)[C@@H](OC(=O)CCC(=O)O)CC[C@@]2(C)[C@H]1CC[C@@]1(C)[C@H]2C(=O)C=C2[C@H]3C[C@](C)(C(=O)O)CC[C@]3(C)CC[C@@]21C | 16.5
COc1ccc([C@@H]2CC(=O)c3c(O)cc(O)cc3O2)cc1O | -14.3
OCCOCCN1CCN([C@@H](c2ccccc2)c2ccc(Cl)cc2)CC1 | -7.49
C[C@H](CCC(=O)O)[C@H]1CC[C@@H]2[C@@H]3[C@@H](O)C[C@H]4C[C@@H](O)CC[C@@]4(C)[C@H]3CC[C@@]21C | 3.7
CN1CCO[C@H](c2ccccc2)c2ccccc2C1 | 1.01
O=C(N[C@@H](CO)[C@@H](O)c1ccc([N+](=O)[O-])cc1)C(Cl)Cl | -1.22

Assay: NFAT Signaling Pathway (AID 444);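 note: carbachol stimulus at about its EC50 of 1 µM final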
Details: Jurkat NFAT-bla M1, carbachol, beta-lactamase ratio, 5 h; at 17.2 µM (top of the series) unless noted
Summary of the method: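 Read-out: CCF4 FRET ratio (460 nm/530 nm) after 1 h RT dye loading, used for %activity and AC50 from titration series. Cells: Jurkat NFAT-β-lactamase/M1 line, treated with compound plus 1 uM carbachol for 5 h, 37 °C.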

Structure (SMILES) | activity change, negative = inhibition
C[C@@H]1C[C@H]2[C@@H]3C[C@H](F)C4=CC(=O)C=C[C@@]4(C)[C@]3(F)[C@H](O)C[C@]2(C)[C@@]1(O)C(=O)CO | 2.6%
C[N+]1(C)CCC[C@H]1C(=O)[O-] | -2.21%
C[C@H](O)Cn1cnc2c1c(=O)n(C)c(=O)n2C | 18.8%
CCCCC[C@H](O)/C=C\[C@@H]1[C@H](O)CC(=O)[C@@H]1CCCCCCC(=O)O | -1.09%
CC(=C(CCOP(=O)(O)O)SC(=O)c1ccccc1)N(C=O)Cc1cnc(C)nc1N | 2.39%
CC(C)(CO)[C@H](O)C(=O)NCCC(=O)O | 8.26%
NC[C@@H]1O[C@@H](O[C@H]2[C@H](O)[C@H](O[C@@H]3O[C@H](CO)[C@@H](O)[C@H](N)[C@@H]3O)[C@@H](N)C[C@H]2N)[C@H](N)C[C@@H]1O | -7.92%
S=C(NC1CCCCC1)N1CCC([C@H]2C=NC=N2)CC1 | -11%
CCc1c(C)[nH]c2c1C(=O)[C@H](CN1CCOCC1)CC2 | -21.1%
C=C1c2c(Cl)ccc(O)c2C(O)=C2C(=O)[C@@]3(O)C(O)=C(C(N)=O)C(=O)[C@@H](N(C)C)[C@@H]3[C@@H](O)[C@H]12 | -26.3%
CCC(=O)OCC(=O)[C@@]1(OC(=O)CC)[C@H](C)C[C@@H]2[C@@H]3[C@H]([C@@H](O)C[C@@]21C)[C@]1(C)C=CC(=O)C=C1C[C@@H]3Cl | 14%
C[C@H](CCC(=O)O)[C@H]1CC[C@@H]2[C@H]3[C@@H](CC[C@@]21C)[C@]1(C)CC[C@H](O)C[C@@H]1C[C@@H]3O | -6.74%
CS(=O)(=O)c1ccc([C@H](O)[C@H](CF)NC(=O)C(Cl)Cl)cc1 | 1.9%
CC[C@]1(c2ccccc2)NC(=O)N(C)C1=O | -14.9%
CC[C@H](C)[C@H](N)C1=N[C@H](C(=O)N[C@@H](CC(C)C)C(=O)N[C@@H](CCC(=O)O)C(=O)N[C@@H](C(=O)N[C@H]2CCCCNC(=O)[C@@H](CC(N)=O)NC(=O)[C@@H](CC(=O)O)NC(=O)[C@@H](Cc3cnc[nH]3)NC(=O)[C@@H](Cc3ccccc3)NC(=O)[C@@H]([C@@H](C)CC)NC(=O)[C@@H](CCCN)NC2=O)[C@@H](C)CC)CS1 ({Ileψ(thiazoline)Cys}-LE[d(aIle)]K[dOrn][d(aIle)][dF][dH][dD][dN]; lactam 4-C) | 1.53%
CO[C@@H]1C=CO[C@]2(C)Oc3c(C)c(O)c4c(O)c(c(C=NN5CCN(C)CC5)c(O)c4c3C2=O)NC(=O)C(C)=CC=C[C@H](C)[C@H](O)[C@H](C)[C@H](O)[C@H](C)[C@H](OC(C)=O)[C@H]1C | -8.69%
COCCOC(=O)C1=C(C)NC(C)=C(C(=O)OC(C)C)[C@H]1c1cccc([N+](=O)[O-])c1 | -10.3%
C=C1CC23C[C@H]4[C@@H]5[C@@]6(C)C[C@H](OC(=O)c7ccccc7)[C@@H](OC(C)=O)[C@]57[C@@H]2[C@@H](OC(C)=O)[C@H]1[C@@H](O)[C@H]3[C@H]7N4C6 | -10.3%
O=C(N/N=C\c1ccc([N+](=O)[O-])o1)c1ccc(O)cc1 | 1.26%
CCOC(=O)O[C@@H](C)OC(=O)[C@@H]1N2C(=O)[C@@H](NC(=O)[C@@H](N)c3ccccc3)[C@H]2SC1(C)C | -4.72%
CC#C[C@@]1(O)CC[C@H]2[C@@H]3CCC4=CC(=O)CCC4=C3[C@H](c3ccc(N(C)C)cc3)C[C@]21C | 15.9%
COc1cc(OC)c2c(c1Cl)O[C@@]1(C2=O)[C@H](C)CC(=O)C[C@@H]1OC | -1.63%
O[C@H](c1cc(C(F)(F)F)nc2c(C(F)(F)F)cccc12)[C@H]1CCCCN1 | 24.6%
C[N+]1(C)CC[C@@H](OC(=O)[C@@](O)(c2ccccc2)C2CCCC2)C1 | -43.8% (active)
NCCC[C@H](N)CC(=O)N[C@H]1CNC(=O)[C@@H]([C@@H]2C[C@H](O)N=C(N)N2)NC(=O)/C(=C/NC(N)=O)NC(=O)[C@@H](CO)NC(=O)[C@@H](CO)NC1=O (β3hOrn-[Dap][dS][dS][ΔAla(Z-3-ureido)][X1]; lactam 1-C) | -11.1%
COc1ccc([C@@H]2CC(=O)c3c(O)cc(O)cc3O2)cc1O | -2.52%
C[C@H](CCC(=O)O)[C@H]1CC[C@@H]2[C@@H]3[C@@H](O)C[C@H]4C[C@@H](O)CC[C@@]4(C)[C@H]3CC[C@@]21C | 14.2%
O=C(N[C@@H](CO)[C@@H](O)c1ccc([N+](=O)[O-])cc1)C(Cl)Cl | -12.6%
